# MBNL1 CUG block: inhibitors of human MBNL1 binding to CUG repeat RNA; TR-FRET MBNL1-His/biotin-(CUG)12 binding, 665/545 ratio; Q9NR56; AID 2675; 280,000 compounds, 0.036% hits; Potency, µM (series often up to 57.5 µM), for the others: at the highest dose activity change, negative = inhibition, most hits filed as inhibitors; active = well fitted inhibition curve with a large enough effect in the signal ratio, with a control signal flat, not every such curve was filed as active; inconclusive = small, poorly fitted or top-dose-only effect, or effect the other way, or a change in a side signal; inactive = no such curve, though single readings can be large or run the other way; the % refers to the signal ratio; also: potency is read from the fitted curve at half-maximal effect; % is scaled to controls: 0 for no effect and ±100 for the full control effect
# Target sequence (Q9NR56 whole entry, looked up): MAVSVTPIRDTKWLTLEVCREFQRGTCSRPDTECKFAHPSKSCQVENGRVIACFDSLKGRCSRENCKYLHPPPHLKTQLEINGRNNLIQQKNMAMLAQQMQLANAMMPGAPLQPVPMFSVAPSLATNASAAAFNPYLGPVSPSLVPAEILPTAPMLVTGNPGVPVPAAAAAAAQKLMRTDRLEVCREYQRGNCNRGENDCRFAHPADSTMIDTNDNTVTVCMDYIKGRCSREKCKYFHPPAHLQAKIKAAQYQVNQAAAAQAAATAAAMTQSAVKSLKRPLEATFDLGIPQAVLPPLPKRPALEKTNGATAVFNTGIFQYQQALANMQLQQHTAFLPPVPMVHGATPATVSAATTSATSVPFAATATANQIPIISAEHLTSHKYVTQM
#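 Ratiometric TR-FRET (665 over 545 nm, excitation 340 nm) tracks disruption of MBNL1-His/biotin-(CUG)12 complex after 60 min at room temperature, with compounds at 92 nM to 58 uM final.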
# Epigenetic derep: epigenetic control regulation, reporter derepression. murine LDR cells, GFP reporter derepression, 30 h. Potency, µM (series often up to 53.9 µM), inactives show at the highest dose GFP activation, usual class: activators. 280,000 compounds, 0.2% hits; also: potency is read from the fitted curve at half-maximal effect; % of control where 0% means no effect; nearly all actives have a fitted effect of over 60% in size
#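 Readout is the number of GFP-expressing murine LDR cells, counted by cytometry following washing. Cells were treated with compound for 30 h at 37 C; the stably integrated CMV-GFP locus is normally silent.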
# TRHR agonist-1: agonists of human TRH receptor; activation, % at 2 µM; P34981; 360,000 compounds, 0.18% hits; TRHR cells, calcium flux fluo-8, FDSS agonist mode; AID 493084; in the data active = activation above about 30%; also: 0% is about no effect
# Target sequence (P34981 whole entry, looked up): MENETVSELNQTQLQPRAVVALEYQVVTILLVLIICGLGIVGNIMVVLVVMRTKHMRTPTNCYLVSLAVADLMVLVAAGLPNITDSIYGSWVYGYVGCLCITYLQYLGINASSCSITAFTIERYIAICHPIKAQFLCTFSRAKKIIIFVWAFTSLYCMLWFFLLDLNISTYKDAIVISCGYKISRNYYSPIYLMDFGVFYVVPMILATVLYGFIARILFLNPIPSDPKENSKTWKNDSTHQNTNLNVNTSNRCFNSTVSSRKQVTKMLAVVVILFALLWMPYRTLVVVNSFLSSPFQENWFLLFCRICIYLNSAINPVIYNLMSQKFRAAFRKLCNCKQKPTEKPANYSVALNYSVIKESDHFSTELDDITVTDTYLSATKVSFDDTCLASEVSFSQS
#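 In this calcium-flux screen, cells bearing human TRHR are dye-loaded with fluo-8, baselined for 10 cycles, then exposed to library compounds; positive kinetic calcium responses during the agonist phase mark hits, with TRH as control.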
# TRHR enhancer-1: TRH receptor (human) allosteric enhancement; P34981; TRHR cells, fluo-8 calcium fluorescence, EC20 TRH enhancement; enhancement, % at 2 µM; 360,000 compounds, 0.66% hits; AID 493056; in the data active = enhancement above about 30%; also: 0% is about no effect
#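 Enhancer read-out: after compound pinning and an initial kinetic agonist-mode read, an EC20 of TRH (10 nM final) was injected and fluo-8 calcium signal (Ex 480/Em 530) followed at 1 s/cycle for 100 cycles in TRHR-expressing cells.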
# IL2 activator: IL-2 activation | IL-2 activation reporter assay, cell-based qHTS; stimulated with anti-CD3/CD4/CD28 beads; in transgenic mouse T cells | activation, % (series mostly up to about 46 µM) | 360,000 compounds, 0.065% hits; in the data active = activation above about 50%; inconclusive = mostly about 30% to 49%; also: 0% is about no effect
#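 Unstimulated transgenic mouse T cells preincubated 60 min with compound, then stimulated with anti-CD3/anti-CD4-coated beads plus anti-CD28 for 18 h at 37 degrees C. IL-2 response read as EGFP and DsRed fluorescence by plate cytometry.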
# CBFb-RUNX1 inh: CBF-beta/RUNX1 interaction disruption; 230,000 tested, under 10 active; AID 1477; AlphaScreen CBFb-His/RUNX1-biotin binding, biochemical; Potency, µM (series often up to 59.8 µM), for inactives: top-dose activity, negative = inhibition, hits mostly inhibitors; also: % of control where 0% means no effect
#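 His-tagged CBF-beta and biotinylated RUNX1 (30 nM each) were premixed 20 min at room temperature, exposed to compound for 15 min, then given nickel-chelate and streptavidin AlphaScreen beads (50 ng each). After 90 min, AlphaScreen signal was read.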
# TRHR enhancer-2: human TRH receptor allosteric enhancement confirmation. shares compounds with TRHR enhancer-1. TRH receptor cell assay, enhancer confirmation qHTS. activity change, negative = inhibition, % at 46.1 µM. 970 tested, under 10 active. AID 493076;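 also: compound effect scored on response to added TRH at EC20 of 10 nM; 0% is about no effect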
# TRHR agonist-2: human TRH receptor agonism confirmation | TRHR-expressing cells, agonist activation read-out | Potency, µM (doses to about 46.1 µM), without a hit: at the highest dose activation, most hits filed as activators | 970 compounds, 8% hits | shares compounds with TRHR enhancer-1; also: potency is read from the fitted curve at half-maximal effect; 0% is about no effect; nearly all actives have a fitted effect of over 75% in size
# An asterisk follows results filed as active; ? = inconclusive; . = not tested or not shown; ! = not confirmed by another sample. Hits are enriched below; roughly 0.88% of the tested compounds scored in any of these assays. Unless noted, calls follow the shape of the dose curve; as a rule, active = well fitted curve in the direction sought with a large enough effect; inconclusive = small, poorly fitted or top-dose-only effect, or another doubt; inactive = no such curve, though single readings can be large; an effect the other way counts as inactive or inconclusive.
SMILES,MBNL1 CUG block,Epigenetic derep,TRHR agonist-1,TRHR enhancer-1,IL2 activator,CBFb-RUNX1 inh,TRHR enhancer-2,TRHR agonist-2
CCn1nc(C)c2c(-c3ccccc3)cc(=O)n(C(C)C(=O)Nc3ccc(OC)c(OC)c3)c21 (stereo unspecified),.,2.3%,-0.1,4.0,.,.,.,.
Nc1[nH]nc2nc3ccccc3cc12,?,-1.2%,-0.2,69.1*,3.0,-3.3%,6.6,1.2%
CCn1c(C)c2c([n+]1CC)CC(C)(C)CC2=O,-8.6%,1.4%,0.4,2.9,-0.4,-3.1%,.,.
O=C(C1CC(=O)N(c2ccc3c(c2)OCCO3)C1)N1CCN(Cc2ccccc2F)CC1 (stereo unspecified),.,.,0.3,48.2*,-0.3,.,3.4,-0.6%
COc1ccc2nc(NC(=O)C3CC(=O)N(c4ccc5c(c4)OCCO5)C3)sc2c1 (stereo unspecified),.,.,-0.2,49.5*,-2.3,.,?,-0.6%
CCS(=O)(=O)c1c(S(=O)(=O)CC)c2cc(C(C)(C)C)ccn2c1C(=O)c1ccc(F)cc1,.,-5.2%,-1.3,0.8,.,.,.,.
COc1cccc(CNC(=O)c2[nH]c3cc(C)ccc3c2Sc2ccccc2)c1,.,-3.2%,-0.8,1.6,.,.,.,.
COC(=O)c1[nH]c2ccccc2c1NS(=O)(=O)c1ccc(F)c(C)c1,-1.6%,-0.7%,-0.2,44.5*,-1.4,2.6%,-8.3,-0.4%
CCN(CC(=O)Nc1c(F)cccc1F)C(=O)c1cccc(S(=O)(=O)N2CCCCCC2)c1,.,.,0.4,41.5*,1.3,.,-2.8,1.2%
Oc1ccc2ccccc2c1/C=N/Nc1nnc(-c2ncc[nH]2)c2ccccc12,2.3%,?,45.6*,12.8,55.8*,-23.4%,?,23.1µM*
Cc1cccc(-n2ncc3c(NCCCN4CCCC4=O)ncnc32)c1,-4.7%,-3.0%,-0.5,6.0,-2.0,-12.6%,.,.
CC(=O)c1c(C)[nH]c(C(=O)Nc2cc(F)ccc2C)c1C,86.6%,.,-0.6,0.3,-0.2,.,.,.
CCc1noc(-c2ccc(N3CCCCC3C)c([N+](=O)[O-])c2)n1 (stereo unspecified),.,0.0%,0.7,-2.5,.,.,.,.
Oc1c(C=C2N=c3ccccc3=N2)sc(=S)n1C1CCCCC1,-2.4%,0.0%,0.0,41.2*!,0.6,-2.0%,-2.2,-0.8%
O=C(CCCCl)Oc1ccc2cc(-c3ccc4ccccc4n3)c(=O)oc2c1,3.3%,-3.2%,31.7*,1.8,26.5,?,9.3,?
O=C(Nc1ccc(C(=O)N2CCN(c3ccccc3F)CC2)cc1)c1nsc2ccccc12,.,-1.1%,0.3,-0.9,.,.,.,.
COc1ccc(-c2noc(CNS(=O)(=O)c3ccc(Br)cc3)n2)cc1OC,.,-3.3%,-0.4,-9.1,.,.,.,.
O=C1COc2ccc(-c3cc(-c4ccc(Cl)cc4)c4c(n3)-c3ccccc3OC4)cc2N1,.,-1.1%,0.0,-0.8,.,.,.,.
O=P1(c2ccccc2)C=Cn2c1cc1c2CCCC1 (stereo unspecified),10.1%,-2.5%,0.1,60.1*,-1.1,-3.7%,11.7,-0.6%
CC(=O)Nc1ccc(C(=O)Nc2ccc3c(c2)OCO3)cc1,-3.0%,3.6%,0.2,-6.0,-1.2,-13.6%,.,.
O=c1nc2n(c3ccccc13)Cc1ccccc1-2,7.3%,-0.3%,0.0,7.9,.,5.4%,.,.
CC(=O)C1(C)CC2(CC(C)(C)OC2=O)C(=O)O1 (stereo unspecified),.,0.0%,.,.,.,-13.2%,.,.
COc1cc(C)nc(N(Cc2ccccc2)S(=O)(=O)c2ccccc2)n1,5.6%,-1.1%,-0.2,-2.6,-3.7,19.9%,.,.
N#Cc1c(Cl)cccc1Oc1ccc([S+](=O)([O-])N2CCN([S+](=O)([O-])c3c(F)cccc3F)CC2)cc1,.,.,-0.4,2.2,.,.,.,.
Cc1cc(NC(=O)C2C3C(=O)N(c4cccnc4)C(C(=O)NC(C)(C)C)C34C=CC2(C)O4)no1 (stereo unspecified),-11.5%,-1.6%,0.1,42.0*,0.3,1.9%,2.5,5.3%
SMILES,MBNL1 CUG block,Epigenetic derep,TRHR agonist-1,TRHR enhancer-1,IL2 activator,CBFb-RUNX1 inh,TRHR enhancer-2,TRHR agonist-2
CCCn1c(=O)c2sccc2n2c(CCCC(=O)NCc3cccnc3)nnc12,0.8%,.,0.6,-7.7,-0.5,.,.,.
CCOC(=O)c1[nH]c(C)c(C(=O)N(CC)CC)c1C,9.9%,0.8%,-0.1,52.1*,-2.4,-0.8%,-7.8,0.7%
CC1CCN(C(=S)NC(=O)c2cccc([N+](=O)[O-])c2)CC1,26.7%,.,0.1,0.9,-0.3,.,.,.
CCOc1ccc(C(=O)Nc2ccc(Cl)c(-c3nc4cc(C)cc(C)c4o3)c2)cc1,.,7.1%,0.2,1.3,.,.,.,.
COc1ccc(OC)c(CCNC(=O)CCCc2nnc3n(C)c(=O)c4sccc4n23)c1,1.0%,1.0%,1.0,55.9*!,1.0,.,4.1,-0.7%
N#C/C(=C(/O)c1ccc([N+](=O)[O-])o1)c1nc2ccccc2[nH]1,?,1.6%,-0.2,-12.4,5.6,12.2%,.,.
Cc1cc2nn(-c3ccc(Cl)cc3)nc2cc1N,-1.4%,.,0.7,1.4,0.3,.,.,.
Cn1nnnc1Sc1ncnc2scc(-c3ccccc3C#N)c12,.,.,-0.5,6.7,.,.,.,.
Cc1ccc(NC(=O)c2cc(S(=O)(=O)N3CCCC3)cn2C)cc1C,-0.3%,.,-0.2,46.6*,-0.4,.,7.2,-0.2%
COc1cc(C(=O)Nc2cccc(NC(=O)c3ccccc3)c2)cc(OC)c1OC,-0.7%,.,-0.5,-1.8,-0.3,.,.,.
COc1ccccc1NC(=O)c1ccc(-c2nn(C)c(=O)c3ccccc23)cc1,-0.2%,0.0%,-2.2,-10.5,-2.0,1.3%,.,.
COC(=O)NC(/C=C/c1ccccc1)C(C(C)=O)C(=O)OC (stereo unspecified),.,1.1%,.,.,.,-2.5%,.,.
CS(=O)(=O)Nc1ccc(C(=O)Nc2ccc3c(c2)OCO3)cc1,-6.3%,1.1%,0.2,46.5*,2.7,-8.2%,-4.8,-0.3%

# Compound activity as filed in PubChem.
